Data published in PubChem BioAssay AID1851 (National Center for Advancing Translational Sciences (NCATS), 2009).
Several values for one entry are separate records, joined by “and”; a condition that tells them apart may be missing. Identical values can stand only once. About 5,700 (36%) of roughly 16,000 compounds were called active. Not shown: some 24% with an inconclusive outcome. Calls come from the whole dose curve; as a rule, active = well fitted curve in the direction sought with a large enough effect; inconclusive = small, poorly fitted or top-dose-only effect, or effect the other way; inactive = no such curve, though single readings can be large or run the other way. This is one part of the list. A structure can be active in one record and inactive in another.

Each compound was assayed against Cytochrome P450 1A2 (Homo sapiens) (UniProt P05177) (assay: Cytochrome panel assay with activity outcomes). Conditions: recombinant CYP, pro-luciferin dealkylation, luminescence, p450-cyp1a2; series mostly up to 57.1 µM.
Cytochrome P450 1A2 (Homo sapiens), sequence (P05177 whole entry, looked up): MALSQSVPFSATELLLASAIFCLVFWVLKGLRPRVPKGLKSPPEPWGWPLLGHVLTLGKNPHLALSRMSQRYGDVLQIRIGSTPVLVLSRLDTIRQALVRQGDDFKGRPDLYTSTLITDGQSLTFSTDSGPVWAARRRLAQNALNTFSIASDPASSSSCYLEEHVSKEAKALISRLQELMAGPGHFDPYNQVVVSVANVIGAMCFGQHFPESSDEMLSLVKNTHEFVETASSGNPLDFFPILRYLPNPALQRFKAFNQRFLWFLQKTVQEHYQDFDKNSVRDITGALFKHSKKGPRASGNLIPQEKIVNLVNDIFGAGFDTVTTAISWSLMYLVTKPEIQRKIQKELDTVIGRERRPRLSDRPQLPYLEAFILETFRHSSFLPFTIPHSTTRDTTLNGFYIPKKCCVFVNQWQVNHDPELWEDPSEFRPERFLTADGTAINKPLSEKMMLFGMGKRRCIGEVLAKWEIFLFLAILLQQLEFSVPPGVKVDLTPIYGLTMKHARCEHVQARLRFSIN
% is set by controls: 0 for no effect and ±100 for the full control effect.

Compound	AC50	activity, negative = inhibition
COc1ccc(CN(C(=O)Cc2cccs2)C(C(=O)NC2CCCC2)c2ccncc2)cc1 (stereo unspecified)	inactive	–
CCNC(=O)NC1(C(=O)Nc2ccc3c(c2)OCCO3)CCCCC1	inactive	–
COc1ccc(C(C(=O)NC2CCCC2)N(C(=O)c2snc(-c3ccc(F)cc3)c2N)c2ccc(F)cc2)cc1 (stereo unspecified)	inactive	–
O=C(c1cnccn1)N1CCC2(CCCN(c3cccc(-c4ccccc4)c3)C2)CC1	20 µM (active)	–
COc1cccc(NC(=O)COC(=O)c2c3c(nc4ccccc24)CCC(C)C3)c1 (stereo unspecified)	2.51 µM (active)	–
NCCCCNCCCN	inactive and 31.6 µM (active)	–
CC(C)[C@H](CO)Nc1nc(Nc2cc(N)cc(Cl)c2)c2ncn(C(C)C)c2n1	0.501 µM (active)	–
COCCNC(=O)c1onc(CSc2cccc(Cl)c2)c1C(=O)O	inactive	–
CNc1ncc(C(=O)c2ccccc2)s1	4.47 µM (active)	–
CCc1c(O)c2c(c(O)c1C(C)=O)C(=O)c1c(cc(O)c(C(=O)O)c1C(=O)O)C2=O	–	-33.1% [at 11.4 µM] (inactive)
O=C1[C@H]2CCn3c(=O)n(-c4ccccc4)c(=O)n3[C@H]2[C@H](O)[C@H]2O[C@@H]12	–	-2.61% [at 11.4 µM] (inactive)
Fc1ccc(CSc2nnc(-c3cc4c(s3)-c3ccccc3CC4)o2)cc1	2.24 µM (active)	–
O=C(Nc1cccc(F)c1)N1CCCC2(CCNCC2)C1	inactive	–
CS(=O)(=O)N1CCN(c2ccc(C(=O)NC3C4CC5CC(C4)CC3C5)cc2[N+](=O)[O-])CC1 (stereo unspecified)	inactive	–
CCOc1ccc(C(=O)Nc2ccc(NC(=O)c3ccco3)c(Cl)c2)cc1Br	inactive	–
CCCC(=O)Nc1nc2n(n1)C(c1ccccc1)CC(=O)N2 (stereo unspecified)	inactive	–
CCn1c(CCNC(=O)c2ccc(Cl)cc2Cl)n[nH]c1=S	inactive	–
O=C(Nc1ccnc(-c2cccnc2)n1)c1ccccc1Cl	0.398 µM (active)	–
COCC(C)NCc1cccc([N+](=O)[O-])c1 (stereo unspecified)	inactive	–
Cn1c(=O)cnc2cnc(Oc3ccccc3)nc21	10 µM (active)	–
O=C(O)CC1(CC(=O)O)Nc2ccccc2SC1=O	–	2.04% [at 2.29 µM] (inactive)
CCn1cnc2sc(C(=O)N3CCN(c4ccc(OC)cc4)CC3)c(C)c2c1=O	inactive	–
CCN1C(=O)[C@H]2[C@H]3[C@H](O)[C@H](O)C/C(=N/OCC(C)C)[C@@H]3CC[C@@H]2C1=O	–	-10.8% [at 11.4 µM] (inactive)
COCCNc1nc(-c2c(C)noc2C)nc2ccccc12	0.126 µM (active)	–

Compound	AC50	activity, negative = inhibition
CC(=O)N1CCC2(CC1)CCN(C(=O)Nc1cccc(F)c1)CC2	inactive	–
N#CCCn1c(=O)c(-c2cccs2)nc2cnc(Nc3ccccc3)nc21	5.01 µM (active)	–
O=S(=O)(c1ccccc1)N1CCC[C@@]2(CCN(C(c3ccccc3)c3ccccc3)C2)C1	inactive	–
OCCN1CCN(CCOc2cccc(Cl)c2)CC1	inactive	–
COc1ccc(CNc2nc(-c3cccc(C#N)c3)nc3ccccc23)c(OC)c1	2.51 µM (active)	–
COc1ccc(NC(=O)CSc2ccc3c4c(cccc24)C(=O)c2ccccc2-3)cc1	1.58 µM (active)	–
CCN(c1ccccc1)S(=O)(=O)c1ccc(NC(=S)NC(=O)c2cccs2)cc1	inactive	–
COC(=O)N1CCC2(CCCN(C(=O)Nc3cccc(F)c3)C2)CC1	inactive	–
CC(=O)Nc1ccc(NC(=O)C2CCN(S(=O)(=O)c3cccc4nonc34)CC2)cc1	inactive	–
CN(NC(=O)NN)c1ncc(C(F)(F)F)cc1Cl	14.1 µM (active)	–
Cc1nc2ncnn2c(C)c1CCC(=O)NCc1ccco1	inactive	–
N=C(N)SCc1cccc(-c2nc3ccccc3c(=O)o2)c1	–	-10.3% [at 2.29 µM] (inactive)
O=C1NC(c2ccccc2)=NC1(NS(=O)(=O)c1ccccc1)C(F)(F)F (stereo unspecified)	inactive	–
COc1ncc2nc(CCc3ccccc3)c(=O)n(CCC#N)c2n1	15.8 µM (active)	–
CCOC(=O)c1c(-c2ccccc2)nc2ccccn12	1.12 µM (active)	–
Cc1cc(N)c2ccccc2[n+]1CCCCCCCCCCCCCC[n+]1c(C)cc(N)c2ccccc21	inactive	–
COC(=O)[C@@]1(Cc2ccc(F)cc2)[C@H]2c3cc(C(=O)N4CCCC4)n(CCCNc4ncc(C(F)(F)F)cc4Cl)c3C[C@H]2CN1C(=O)c1ccccc1	inactive	–
Cc1ncc(COP(=O)(O)O)c(C)c1O	–	-20.3% [at 11.4 µM] (inactive)
CC1CCc2cc(F)ccc2N1C(=O)CSc1nnc2c(n1)[nH]c1ccc(F)cc12 (stereo unspecified)	0.501 µM (active)	–
COc1ccc(NC(=O)N2CC[C@@]3(CCCNC3)C2)cc1	inactive	–
Oc1ccc([C@@H]2CNCCc3c2cc(O)c(O)c3Cl)cc1	inactive	–
Cc1nn2c(NCC(C)C)c3c(nc2c1-c1ccccc1)CCC3	2.82 µM (active)	–
Clc1ccc(COC(Cn2ccnc2)c2ccc(Cl)cc2Cl)c(Cl)c1 (stereo unspecified)	1.26 µM (active)	–
COC(=O)c1cnn(C(=O)c2cc(OC)ccc2Br)c1N	28.2 µM (active)	–

Compound	AC50	activity, negative = inhibition
COc1cc(CC(=O)O)ccc1O	inactive	–
COc1ccc2c(c1)OC1=C(C(=O)CCC1)C2C1=C(O)CCCC1=O (stereo unspecified)	7.08 µM (active)	–
COC(=O)c1cccc(NC(=O)Nc2ccc(Cl)c(Cl)c2)c1	8.91 µM (active)	–
NCCCCC(=O)O	inactive	–
COC(=O)[C@H]1C[C@@H]1[C@H](NC(=O)c1ccccc1)c1ccccc1	15.8 µM (active)	–
O=S(=O)(c1ccccc1)N1CCN(c2cc(-c3ccccc3)nc3ncnn23)CC1	0.794 µM (active)	–
COc1cc(O)oc1C=Nc1ccc(C(F)(F)F)cc1	0.501 µM (active)	–
CN[C@H]1[C@@H](O[C@@H]2[C@H](O[C@@H]3[C@@H](O)[C@@H](O)[C@@H](N=C(N)N)[C@@H](O)[C@@H]3N=C(N)N)O[C@H](C)[C@@]2(O)C=O)O[C@@H](CO)[C@@H](O)[C@H]1O	–	-0.443% [at 25.6 µM] (inactive)
Cc1cc(C)c2c(SCc3ccc(Cl)cc3Cl)nc(N)nc2n1	3.16 µM (active)	–
Cc1ccccc1-c1ccc2ncnc(NCc3cccs3)c2c1	2.51 µM (active)	–
COc1cccc([C@H]2Oc3ccc(OC)cc3/C(=N\O[C@@H](C)c3cn([C@H](CO)Cc4ccccc4)nn3)[C@@H]2O)c1	–	-7.2% [at 11.4 µM] (inactive) and -11.9% [at 11.4 µM] (inactive)
Cc1cccc(C(=O)NCN2CCN(c3ccccc3C#N)CC2)c1	20 µM (active)	–
CCNc1ncc2nc(-c3cccs3)c(=O)n(Cc3cccs3)c2n1	1.26 µM (active)	–
Cc1cc(NC(=O)CN2C(=O)NC(C)(c3ccc(OC(F)F)cc3)C2=O)no1 (stereo unspecified)	inactive	–
COc1cc(O)oc1C=Nc1ccc(Cl)cc1	2.24 µM (active)	–
CCCCN1C2=NCCCN2c2ccccc21	25.1 µM (active)	–
O=C(NCc1cc(F)cc2c1OCCO2)[C@H]1C[C@@H]1[C@H](NP(=O)(c1ccccc1)c1ccccc1)c1ccccc1	15.8 µM (active)	–
C/C(=N\NC(=O)c1cccc(Br)c1)c1ccc(Br)cc1	0.282 µM (active)	–
O=C(CSc1ncccn1)Nc1ccc(S(=O)(=O)N2CCCCC2)cc1	inactive	–
O=C(CCCNS(=O)(=O)c1cccc2nsnc12)NCCc1ccccc1	25.1 µM (active)	–
CC(=O)N(C[C@@H](O)CO)c1c(I)c(C(=O)NC[C@@H](O)CO)c(I)c(C(=O)NC[C@@H](O)CO)c1I	inactive	–
CC(C)=CCC1=C(OCC(=O)O)C(=O)c2ccccc2C1=O	0.501 µM (active)	–
O=C1C2C3C=CC(C3)C2C(=O)N1/N=C/c1cn(Cc2ccccc2)c2ccccc12 (stereo unspecified)	15.8 µM (active)	–
O=C(O)CNc1ccc(C(=O)O)cc1	–	-15.1% [at 11.4 µM] (inactive)

Compound	AC50	activity, negative = inhibition
CN[C@@H]1[C@H](O[C@@H]2O[C@H](CO)[C@@H](N)[C@H](O)[C@@H]2O)O[C@H]2C[C@@H](N)[C@@H](O[C@H]3[C@@H](O)[C@H](O)[C@H](N)C[C@@H]3N)O[C@H]2[C@H]1O	inactive	–
CCn1c(CC(=O)Nc2ccc(C)cc2)nnc1SCC(=O)NCCc1ccccc1	inactive	–
CC(C)=CC(=O)Nc1nnc(C(C)C)s1	15.8 µM (active)	–
COc1ccccc1NC(=O)c1cnc2n(c1=O)CCS2	2.24 µM (active)	–
CN(C)c1ccc(-c2nc(Nc3ccncc3)c3ccccc3n2)cc1	0.501 µM (active)	–
Cc1nc2c(C#N)c(C)[nH]n2c(=O)c1Cc1ccccc1	inactive	–
NCC(=O)Nc1ccc(Cl)cc1C(=O)c1ccc[nH]1	3.16 µM (active)	–
COCc1nnc(NC(=O)CC(c2ccccc2)c2ccccc2)s1	inactive	–
O=C(NCCNC[C@@H](O)COc1ccc(O)cc1)N1CCOCC1	inactive	–
CCNc1ncc2nc(-c3ccc(Cl)cc3)c(=O)n(C3CC3)c2n1	0.501 µM (active)	–
CN(C)c1ccc(-c2nc(N(C)C)c3ccccc3n2)cc1	0.251 µM (active)	–
CS(=O)(=O)N1CCC2(CCCN(C(c3ccccc3)c3ccccc3)C2)CC1	inactive	–
COCC(=O)N1CCC2(CCCN(C(=O)Nc3ccc(OC)cc3)C2)CC1	inactive	–
CN(Cc1cnc2nc(N)nc(N)c2n1)c1ccc(C(=O)N[C@H](CCC(=O)O)C(=O)O)cc1	–	-7.75% [at 25.6 µM] (inactive)
Cc1ccccc1Cn1cnc2c(cnn2C(C)(C)C)c1=O	inactive	–
CCN(CCCNC(=O)CC(C(=O)N1CCc2ccccc21)n1ccnc1)c1ccccc1 (stereo unspecified)	3.16 µM (active)	–
CC(NC(=O)CSc1nc(=O)cc(N)n1CCc1ccccc1)c1ccccc1 (stereo unspecified)	inactive	–
S=c1nc(-c2ccccc2)oc2c1CCCC2	0.562 µM (active)	–
O=C(Nc1ccc(OC(F)(F)F)cc1)c1n[nH]c(Cn2cncn2)n1	0.158 µM (active)	–
CN(C)c1ccc(-c2cc(-n3ccnc3)ncn2)cc1	0.158 µM (active)	–
Cc1cc(NC(=O)C2C3C(=O)N(Cc4ccc(Cl)cc4)C(C(=O)NC(C)(C)C)C34C=CC2(C)O4)no1 (stereo unspecified)	inactive	–
CNc1cc(-c2ccccc2C)ncn1	10 µM (active)	–
CCn1ccc(C(=O)NC2C(=O)N3C(C(=O)O)=C(C)CSC23)n1 (stereo unspecified)	inactive	–
O=C(O)CCC(=O)CCC(=O)c1ccccc1	inactive	–
